Where “and” joins values, the source holds several entries; their conditions need not be identical. Equal entries are not always repeated. Inconclusive results are not listed. Calls of active or inactive are those of the source. The call rests on the fitted dose curve; in most records, active means well fitted inhibition curve with a large enough effect; inconclusive means small, poorly fitted or top-dose-only effect; inactive means flat fitted curve, though single readings scatter.
On the % scale 0 is the no-effect control and ±100 the full control effect; potency means the concentration at half of the fitted maximal effect.

This test concerns KB-3-1. Nature of the test: Cytotoxic Profiling of Annotated Libraries Using Quantitative High-Throughput Screening (AID 1296008). Further: nearly all actives have a fitted effect of over 60% in size. As to conditions: Five cell lines viability, CellTiter-Glo ATP luminescence, 48-72 h; max response: hits give low values. The source says: Cell-based phenotypic screening is a commonly used approach to discover biological pathways, novel drug targets, chemical probes and high-quality hit-to-lead molecules. Many hits identified from high-throughput screening campaign are ruled out through a series of follow-up potency, selectivity/specificity, and cytotoxicity assays. Prioritization of molecules with little or no cytotoxicity for a more in-depth downstream evaluation influence the future direction of projects, so cytotoxicity profiling of the screening libraries at early stage is essential for increasing the likelihood of candidate success. […] For the annotated library, we also examined the primary targets and mechanistic pathways regularly associated with cell death. To our knowledge, this is the first study to use high-throughput screening to profile large libraries for cytotoxicity assessment in both normal and cancer cell lines. In summary, the results generated here constitutes a valuable resource for the scientific community and provides insight on identifying cytotoxic compounds with particular mechanisms of action, and prioritizing compounds with suitable cytotoxicity profile for further evaluation.
A pintool (Kalypsys) was used to transfer 23 nL of compound solution to the 1536-well assay plates. After 48 or 72 hr incubation at 37 degree Celsius, 5% CO2 and 95% humidity, 2.5 uL of CellTiter-Glo (Promega) was dispensed into each well using a dispenser (Aspect Automation, St. Paul, MN) with solenoid valves (Lee Valves, Westbrook CT). Plates were left at room temperature for 10 min before imaging the ATP-coupled luminescence using a ViewLux microplate imager (PerkinElmer, Waltham, MA).
For orientation: ATP-based viability assays read luminescence as a measure of living cells.
`O=C1C(CCS(=O)c2ccccc2)C(=O)N(c2ccccc2)N1c1ccccc1` (stereo not given): the max response was 4.22% (inactive).

As for `CC(=O)NCCCCCC(=O)O`, the max response was 0.772% (inactive).

As for `Oc1ccccc1C=NCc1ccccc1`, the max response is -4.65% (inactive).

Take `Cc1cc(C)cc(OCC2CNC(=O)O2)c1` (stereo not given): the max response is 2.21% (inactive).

In the case of `CC(=O)Nc1ccc(OCC(O)CNC(C)C)cc1` (stereo not given), the max response is -4.81% (inactive).

On to `CC(C)NCC(O)c1ccc2ccccc2c1` (stereo not given), for which the max response is -2.59% (inactive).

With `Cc1cc(CC(=O)O)c(C)n1-c1ccc(Cl)cc1`, the max response was -2.45% (inactive).

With `COc1cc(O)c(C(=O)c2ccccc2)cc1S(=O)(=O)O`, the max response is -4.48% (inactive).

As to `CCNC(=O)NCc1cccc(Cl)c1`, the max response is 2.4% (inactive).

For the molecule `N/C(=N\N=C\c1ccc(Cl)cc1)N/N=C/c1ccc(Cl)cc1`, the max response is 13.1% (inactive).

Turning to `N#C/C(=C1\SCC(c2ccccc2Cl)S1)n1ccnc1` (stereo not given), the max response was 0.837% (inactive).

Consider `CCOc1cc(OCC)c(C(=O)CCC(=O)O)cc1OCC`, for which the max response was -0.0013% (inactive).

On to `CC(C)(C)NC[C@H](O)COc1cccc2c1CCCC2=O`, for which the max response was -2.09% (inactive).

With `CC(C)=CCOc1ccc(/C=C/C(=O)c2ccc(OCC=C(C)C)cc2OCC(=O)O)cc1`, the max response was 1.11% (inactive).

Consider `CC1(C)OC[C@@H]2O[C@@]3(C(=O)O)OC(C)(C)O[C@H]3[C@@H]2O1`, for which the max response is -15.5% (inactive).

In the case of `CCN1/C(=C/C=C/c2sc3ccccc3[n+]2CC)Sc2ccccc21`, the Potency is 7.31 µM (active).

Turning to `CCc1oc2ccccc2c1C(=O)c1cc(I)c(O)c(I)c1`, the max response was -18.7% (inactive).

Take `CN=C(N)NCCC[C@H](N)C(=O)O`: the max response is -24.2% (inactive) and -3.13% (inactive) and -1.75% (inactive).

Turning to `CCOc1ccccc1OCCN[C@H](C)Cc1ccc(OC)c(S(N)(=O)=O)c1`, the max response was 4.78% (inactive).

With `CC(C)Cc1ccc(CC(=O)O)cc1`, the max response is -9.62% (inactive).

Turning to `CCN1CCN(C(=O)N[C@@H](C(=O)N[C@@H]2C(=O)N3C(C(=O)O)=C(CSc4nnnn4C)CS[C@H]23)c2ccc(O)cc2)C(=O)C1=O`, the max response is -4.94% (inactive).

As for `COc1ccc(CN(CCN(C)C)c2ncccn2)cc1`, the max response was -2.44% (inactive).

In the case of `CC1(COc2ccc(CC3SC(=O)NC3=O)cc2)CCCCC1` (stereo not given), the max response is -1.45% (inactive).

For `N=C(N)N1CCc2ccccc2C1`, the max response is 4.15% (inactive).

Take `N#CCC(=O)NN`: the max response is -1.35% (inactive).

On to `CCCCCCCCCCCCSCCOCCO`, for which the max response is 1.68% (inactive).

Take `COc1ccc2c(c1)c1c3n2CCN(C)C3=NCC1`: the max response was 0.417% (inactive).

Consider `C[C@@H](O)[C@H]1C(=O)N2C(C(=O)O)=C(S[C@@H]3CN[C@H](CNS(N)(=O)=O)C3)[C@H](C)[C@H]12`, for which the max response was 7.85% (inactive).

Turning to `CCOC(=O)[C@H](CCc1ccccc1)N[C@@H](C)C(=O)N1[C@H](C(=O)O)C[C@H]2CCCC[C@@H]21`, the max response was 8% (inactive) and -12.5% (inactive).

As to `CO[C@]12C[C@@H](COC(=O)c3cncc(Br)c3)CN(C)[C@@H]1Cc1cn(C)c3cccc2c13`, the max response was 9.31% (inactive).

For the molecule `CN1CCN(c2c(F)cc3c(=O)c(C(=O)O)cn4c3c2SCC4)CC1`, the max response is -15.8% (inactive).

Regarding `NC(=O)c1ccccc1O`, the max response was 10.4% (inactive).

Take `CCc1ccc(C(=O)C(C)CN2CCCCC2)cc1` (stereo not given): the max response was -1.02% (inactive).

`COc1ccccc1N1CCN(CCCCNC(=O)c2ccc(-c3ccc(C(C)=O)cc3)cc2)CC1`: the max response is -4.38% (inactive).

Turning to `Cc1cc2c(OCC(CNC(C)(C)C)OC(=O)c3ccccc3)cccc2[nH]1` (stereo not given), the max response was -8.32% (inactive).

On to `CCOC(=O)[C@H](CCc1ccccc1)N[C@@H](C)C(=O)N1[C@H](C(=O)O)C[C@@H]2CCC[C@@H]21`, for which the max response was 3.06% (inactive).

For the molecule `CC[N+](C)(CC)CCOC(=O)C(O)(c1ccccc1)C1CCCCC1` (stereo not given), the max response was 5.15% (inactive).

As for `CCc1nn(CCCN2CCN(c3cccc(Cl)c3)CC2)c(=O)n1CCOc1ccccc1`, the max response was 3.08% (inactive) and -5.51% (inactive).

On to `CN(CCCN1c2ccccc2CCc2ccccc21)CC(=O)c1ccc(Cl)cc1`, for which the max response was 3.26% (inactive).

`C[N+]12CCC(CC1)C(OC(=O)C(O)(c1ccccc1)c1ccccc1)C2` (stereo not given): the max response was 1.71% (inactive).

These data come from PubChem BioAssay (NCATS).
